From PubChem BioAssay (NCI)
This is part of a sample that, as a whole, favours compounds with a hit. Of some 83,000 tested, about 20% had one in any assay.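 Step 1: grow cells in 96-well plates. Step 2: add test compound at a single concentration. Step 3: incubate 48 h. Step 4: record percent growth.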 Activity calls are given as the source filed them. How the source made its calls: active means growth percent below 10; inactive means the rest.

Test system: MDA-MB-468 breast
Assay: NCI-60 one-dose screen, 48 h (100 = growth as untreated, 0 = no growth, -100 = all killed)
Settings: 10 µM unless noted

Row | SMILES | growth
1 | CC(C)C1=NOC(=O)C1=Cc1cn(-c2ccccc2)nc1-c1ccc(Cl)cc1 | 86.7% (inactive)
2 | Cl.Fc1c[c-]c(-c2ccccn2)c(F)c1.[Pt].c1ccc([PH+](c2ccccc2)c2ccccc2[PH+](c2ccccc2)c2ccccc2)cc1 | -85.8% (active)
3 | COc1ccccc1N1CCN(C(=S)Nc2ccccc2)CC1 | 97% (inactive)
4 | NS(=O)(=O)c1ccc(C(=O)NN2C(=O)c3c(Br)c(Br)c(Br)c(Br)c3C2=O)cc1 | 111% (inactive)
5 | Cc1ccc(NC(=O)c2cc(NCc3cc(O)ccc3O)ccc2O)cc1 | 86.6% (inactive)
6 | CCOC(=O)C1=C(C)NC(C)=C(C(=O)OCC)C1c1cc(Br)c(O)c(OC)c1 | 20.4% (inactive)
7 | C/C=C/C(=O)OCCCCCCCCCCCC | 96.9% (inactive)
